PubChem BioAssay AID504766 (The Scripps Research Institute Molecular Screening Center, 2011)
Values joined by “and” are separate entries in the source; they are usually repeats but may differ in a detail not shown here. Identical values can stand only once. Hit rate of the full screen: of about 340,000 compounds, about 3,400 (1%) were called active. The sample holds actives, similar compounds and a random draw of the others, so the mix is not that of the screen.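 The calls were made as follows: active = inhibition above the mean over all tested compounds plus 3 SD (cut at about 4.2% in these data); inactive = the rest.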 Where a structure was tested more than once in an assay, its records may differ in their call.

Molecular target: Nuclear receptor subfamily 0 group B member 1 (Homo sapiens) (UniProt P51843)
Assay: relief of DAX1 transcriptional repression – cell-based, HEK293, Gal4-DAX1, luciferase luminescence, primary screen (AID 504766);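 also: 0% = DAX1-transfected cells with DMSO and 100% = empty-vector control cells with DMSO; inhibition shows as a rise in luminescence from relieved DAX1 repression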
Conditions: HEK293 Gal4-DAX1 luciferase reporter, at 6.75 µM, stronger effect = higher value

Sequence of Nuclear receptor subfamily 0 group B member 1 (Homo sapiens) (P51843 207-470 limits assumed): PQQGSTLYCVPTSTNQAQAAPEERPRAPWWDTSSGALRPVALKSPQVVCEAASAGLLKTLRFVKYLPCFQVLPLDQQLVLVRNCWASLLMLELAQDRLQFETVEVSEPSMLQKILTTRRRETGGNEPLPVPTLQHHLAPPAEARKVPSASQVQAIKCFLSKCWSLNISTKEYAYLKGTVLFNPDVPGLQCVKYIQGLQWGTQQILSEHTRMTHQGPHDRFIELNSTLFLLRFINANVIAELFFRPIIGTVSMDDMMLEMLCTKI

Row | SMILES | inhibition
1 | NS(=O)(=O)c1ccccc1NC(=O)c1c(O)c2ccccc2[nH]c1=O | 4.59% (active)
2 | C/C(=N\NC(=S)NC1CCCCC1)c1ccc(C)o1 | 0.98% (inactive)
3 | CNC(=O)c1ccc(CN(C)C(=O)c2cc(C3CC3)nc3c2cnn3C(C)C)cc1 | 0.25% (inactive)
4 | Cc1cc(C)n(-c2nc(O)cc(=O)[nH]2)n1 | 4.76% (active)
5 | O=C(CSc1nnc(SCc2ccc(F)cc2)s1)Nc1ccc(C(=O)O)cc1 | -0.63% (inactive)
6 | O=C(CN1CCCSc2ccccc21)N1CCN(S(=O)(=O)c2cccc(F)c2)CC1 | -0.31% (inactive)
7 | Brc1ccc(C2CC(c3ccccc3)=Nc3ccccc3N2)cc1 (configuration not stated) | 4.28% (active)
8 | C[C@@H]1CN([C@H](C)CO)C(=O)c2cc(-c3ccc(F)cc3)cnc2O[C@H]1CN(C)C(=O)c1ccc(F)cc1 | -1.22% (inactive)
9 | Cc1ccc(S(=O)(=O)NCCSc2ccccc2)cc1[N+](=O)[O-] | -0.31% (inactive)
10 | COc1ccc(CN2C(=O)C(CC(=O)NCc3cccc4ccccc34)CC(C(=O)N3CCOCC3)=C2C)cc1 (configuration not stated) | 0.04% (inactive)
11 | O=S(=O)(NC1CCCC1)c1ccc(-n2cnnn2)cc1 | 0.06% (inactive)
12 | COc1ccc(C(=O)NC2CC(C)(C)NC(C)(C)C2)cc1OC | 0.53% (inactive)
13 | COc1cccc(OCC(=O)NCCS(=O)(=O)N2CCN(c3ccccc3)CC2)c1 | 0.69% (inactive)
14 | Cn1ncc([N+](=O)[O-])c1C(=O)Nc1cc(Cl)ccc1Cl | 1.05% (inactive)
15 | c1ccc2cc(OCCN3CCCC3)ccc2c1 | 0.12% (inactive)
16 | O=C(O)c1ccccc1Cc1ccc(F)c2ccccc12 | 1.12% (inactive)
17 | COc1ccc(-c2noc(-c3cccc(OC)c3OC)n2)cc1OC | 4.33% (active)
18 | Cc1ccc(CSc2nsc(C)c2C#N)cc1 | 4.45% (active)
19 | O[C@H]1CN(Cc2cccs2)[C@@H](c2ccc(Cl)cc2)C[C@@H]1n1cc(C2CC2)nn1 | 0.8% (inactive)

Row | SMILES | inhibition
20 | COc1ccc(S(=O)(=O)N2CCC(C(=O)NCCC(=O)NCCc3cccc(F)c3)CC2)cc1 | 0.25% (inactive)
21 | COc1ccc2c(CC(=O)OCC(=O)Nc3ccccc3[N+](=O)[O-])coc2c1 | 0.79% (inactive)
22 | C=CCN1CCN(c2ccncc2S(=O)(=O)N2CCN(C)CC2)CC1 | 1.7% (inactive)
23 | CCOC(=O)c1cc(-c2sc(NC(=O)c3ccccc3)nc2C)n(-c2ccc(Br)cc2)n1 | -0.34% (inactive)
24 | COC(=O)C[C@H]1C[C@@H]2c3cc(NC(=O)Nc4ccccc4)ccc3O[C@@H]2[C@@H](CO)O1 | 2.2% (inactive)
25 | CN(C)S(=O)(=O)c1cccc(NC(=O)COc2ccc3ccccc3c2)c1 | -1.43% (inactive)
26 | Cc1ccc(S(=O)(=O)Nc2nc3ccccc3s2)cc1[N+](=O)[O-] | 5.09% (active)
27 | CCCNC(=O)C1CC(=O)N(c2ccc(OCc3ccccc3)cc2)C1 (configuration not stated) | 2.8% (inactive)
28 | CC(C)N=C1CCCC1C(=S)SSC(=S)C1CCCC1=NC(C)C (configuration not stated) | -3.43% (inactive)
29 | CC(=O)Nc1ccc(SCC(=O)NC(=O)c2ccc(Cl)cc2)cc1 | 0.53% (inactive)
30 | COc1ccc(C(=O)OCC(=O)NCC2CCCO2)cc1[N+](=O)[O-] (configuration not stated) | 4.91% (active)
31 | Cc1occc1-c1nnc(SCC(=O)NC2CCCCC2)o1 | 0.12% (inactive)
32 | CC(C)(C)NC(=O)NCc1ccco1 | 4.44% (active)
33 | COc1ccc(NC(=O)CN(C)C(=O)c2cc(C)oc2C)cc1 | -0.29% (inactive)
34 | Cc1csc(NC(=O)CN2CCCCCC2)n1 | 1.37% (inactive)
35 | CC(CCc1ccccc1)NC(=O)c1ccc(Br)o1 (configuration not stated) | -0.46% (inactive)
36 | CCCCCCN1C[C@@H](O)[C@H](n2cc(COC(=O)c3ccccc3)nn2)C[C@@H]1c1ccc(Cl)cc1 | 0.09% (inactive)
37 | COc1ccc(OCc2cc(C(=O)NCC3(C)COC3)no2)c(Cl)c1 | 0.65% (inactive)
38 | COc1ccc(C(=O)NCC2CCCO2)cc1S(=O)(=O)NCc1ccc(Cl)cc1 (configuration not stated) | 0% (inactive)

Row | SMILES | inhibition
39 | N#CCCN1CCN(S(=O)(=O)c2ccc(S(=O)(=O)N3CCCC3)cc2)CC1 | 2.37% (inactive)
40 | N#Cc1ccc(C2N=C(c3ccccc3)NO2)cc1 (configuration not stated) | 4.58% (active)
41 | COc1ccc(CCNC(=O)CN(c2ccccc2)S(=O)(=O)c2ccccc2)cc1 | -1.2% (inactive)
42 | O=[N+]([O-])c1ccc(C(S(=O)(=O)Cc2ccccc2)S(=O)(=O)Cc2ccccc2)cc1 | 1.99% (inactive)
43 | COc1cccc(-c2nn(C)c3sc(C(=O)N4CCN(c5ccccc5)CC4)cc23)c1 | -1.01% (inactive)
44 | COC(=O)C(Cc1c[nH]c2ccccc12)NC(=O)CCNC(=O)c1ccco1 (configuration not stated) | 0.93% (inactive)
45 | CCn1c(CN2C(=O)CSc3ccccc32)n[nH]c1=S | 7.22% (active)
46 | O=C(NC1CCCCCCC1)c1cccs1 | 0.85% (inactive)
47 | Cc1ccc(NC(=O)CN(C)CC(=O)Nc2cccc(F)c2)cc1[N+](=O)[O-] | -3.16% (inactive)
48 | COc1cc2sc(C)nc2cc1C | -1.73% (inactive)
49 | N#Cc1c(NC(=O)CCCl)sc2c1CCCCC2 | 1.1% (inactive)
50 | Cc1ccc(S(=O)(=O)N(CCc2ccccc2)c2ccc3c(c2)C2CC3CCN2C(=O)OCc2ccccc2)cc1 (configuration not stated) | -0.92% (inactive)
51 | Cc1ccc(S(=O)(=O)NN=C2CC(C)(C)CC(=O)C2(C)C)cc1 | 1.47% (inactive)
52 | COc1ccc(-n2nc(C(=O)NCC(=O)N3CCCCCC3)c3ccccc3c2=O)cc1Cl | -1.56% (inactive)
53 | CCOC(=O)C1C(c2ccc(OC)c(OC)c2)c2c([nH][nH]c2=O)CC1(C)O (configuration not stated) | 0.5% (inactive)
54 | CC1CCN(c2ccc3c(c2)S(=O)(=O)c2cc(C(=O)O)ccc2C3=O)CC1 | -0.21% (inactive)
55 | CCn1c(COc2ccccc2)nnc1SCC(=O)Nc1ccc2c(c1)OCCO2 | -0.24% (inactive)
56 | Cc1cccc(OCC(=O)Nc2ccc(C(=O)O)cc2NC(=O)COc2cccc(C)c2)c1 | 0.91% (inactive)
57 | CC(C)C(=O)N1CCN(CCN=CC2=C(O)CC(c3ccco3)CC2=O)CC1 (configuration not stated) | 5.43% (active) and 1.58% (inactive)
